Results taken from PubChem BioAssay AID431 (Sanford-Burnham Center for Chemical Genomics, 2006).
Out of some 63,000 compounds screened, about 1,100 (1.7%) were called active. The sample holds actives, similar compounds and a random draw of the others, so the mix is not that of the screen. Measured potencies and affinities stand elsewhere. A number with no mark means an inactive call.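 The calls were made as follows: active = compounds whose percent cytotoxicity in the single-dose primary screen, scaled between solvent and toxic-drug controls, exceeds 50; inactive = the rest.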

Experiment: viability loss of HPDE-C7K cells – cell-based, fluorescence, HTS, primary screen (AID 431);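 also: 0% = DMSO solvent wells and 100% = doxorubicin-treated wells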
Details: HPDE-C7K KRASV12 cells, Alamar Blue viability, 48 h; at 10 µM; active compounds read high

Q: Which cytotoxicity does the source give for `O=C(COC(=O)c1cc(S(=O)(=O)N2CCOCC2)ccc1O)NCC1CCCO1` (configuration not stated) here?
A: 55.2% (active)

Q: For `Cc1nnc2sc(-c3cccc(NC(=O)c4ccc(-c5cccc(Cl)c5)o4)c3)nn12`, which cytotoxicity is on record?
A: -2.2%

Q: For `O=c1c2c3nc4ccccc4nc3n(-c3cccc(F)c3)c2ncn1Cc1ccc2c(c1)OCO2`, which cytotoxicity is on record?
A: 7.3%

Q: For `COc1ccc(CCn2c(N)c(C#N)c3nc4ccccc4nc32)cc1OC`, which cytotoxicity is on record?
A: -1.9%

Q: Which cytotoxicity does the source give for `COc1cccc(C2=NOC(C(=O)NCc3ccc(F)cc3)C2)c1` (configuration not stated) here?
A: 49.7%

Q: Which cytotoxicity does the source give for `Cc1ccc(-c2nnn(CC(=O)N(Cc3cccs3)C(C(=O)NC3CCCC3)c3ccco3)n2)o1` (configuration not stated) here?
A: 66.5% (active)

Q: Which cytotoxicity does the source give for `C#CC(C)(C)NC(=O)c1ccccc1OC` here?
A: -11.3%

Q: With `Cc1ccc2nc(-c3ccc(NC(=O)c4ccco4)cc3)[nH]c2c1` as the compound, how does the cytotoxicity read?
A: 14.5%

Q: For `Cc1ccc2c(c1)c1c3n2CCN(C(=O)CN2CCN(C)CC2)C3CCC1` (configuration not stated), which cytotoxicity is on record?
A: 42.5%

Q: For `COc1ccc(-c2onc3ccc(Cl)cc23)cc1OC`, which cytotoxicity is on record?
A: 4.4%

Q: Which cytotoxicity does the source give for `COCCNS(=O)(=O)c1ccc2c(c1)C(=O)c1cc(S(=O)(=O)NCCOC)ccc1-2` here?
A: -5.8%

Q: Which cytotoxicity does the source give for `Oc1ccc(CNc2ccccc2F)c2cccnc12` here?
A: 5.5%

Q: With `COc1cccc(-c2nnc(NC(=O)c3cccc(F)c3)o2)c1` as the compound, how does the cytotoxicity read?
A: 44.6%

Q: For `CCOc1ccc(-c2nc(N)ncc2-c2ccccc2)c(O)c1`, which cytotoxicity is on record?
A: 8.3%

Q: With `CC[C@@H](C)[C@H](NC(=O)C1CCN(C(=O)[C@@H](NS(=O)(=O)c2ccc(C)cc2)C(C)C)CC1)C(=O)O` as the compound, how does the cytotoxicity read?
A: -19.2%

Q: For `CCCCCCOC(=O)C(C#N)c1nc2ccccc2nc1N1CCCCC1` (configuration not stated), which cytotoxicity is on record?
A: -16.1%

Q: For `COc1ccc(CNC(=O)C2CCCN2S(=O)(=O)c2ccc(S(=O)(=O)N(C)C)cc2)cc1` (configuration not stated), which cytotoxicity is on record?
A: -14.8%

Q: Which cytotoxicity does the source give for `CCOC(=O)c1c(N)sc2c(OC)c(Br)ccc12` here?
A: 58.8% (active)

Q: With `CCOc1cccc2cc(-c3nnc(-c4ccccc4)o3)c(=O)oc12` as the compound, how does the cytotoxicity read?
A: -3.1%

Q: For `O=C1c2ccccc2C(=O)N1CCN1CCOCC1`, which cytotoxicity is on record?
A: -1.3%

Q: With `CCOc1ccc(NC(=O)c2cccc(-n3cnnn3)c2)cc1` as the compound, how does the cytotoxicity read?
A: -18%

Q: With `Cc1c(NC(=O)NC(=O)c2ccc(F)cc2)c(=O)n(-c2ccccc2)n1C` as the compound, how does the cytotoxicity read?
A: -11.2%

Q: With `c1csc(-c2cnc3ccccc3n2)c1` as the compound, how does the cytotoxicity read?
A: 3.7%

Q: Which cytotoxicity does the source give for `Cc1cc(C(=O)N2CCN(c3ncccn3)CC2)c(C)o1` here?
A: 6.7%

Q: With `O=C(Nc1cccc(Cl)c1)c1ccc2c(=O)n3c(nc2c1)CCCCC3` as the compound, how does the cytotoxicity read?
A: 53.7% (active)

Q: Which cytotoxicity does the source give for `CCOC(=O)C1CCN(c2nc3ccccc3nc2C(C#N)C(=O)OC(C)COC)CC1` (configuration not stated) here?
A: 6.6%

Q: With `Cc1nnc(NC(=O)Nc2cccc(Cl)c2)s1` as the compound, how does the cytotoxicity read?
A: 12.5%

Q: For `O=C(CN1C(=O)CCS(=O)(=O)c2ccccc21)Nc1cccc(Cl)c1`, which cytotoxicity is on record?
A: 2.5%

Q: Which cytotoxicity does the source give for `CC1(C)Cc2c(C#N)c(NCCN3CCOCC3)nc(-c3ccco3)c2CO1` here?
A: 8.7%

Q: With `O=C(CN1CCN(c2ccc(Cl)cc2)CC1)Nc1ccc(F)c(F)c1` as the compound, how does the cytotoxicity read?
A: -4.6%

Q: With `O=C(NC1CCCCC1)N1CCC(c2nc3ccc(Cl)cc3[nH]2)CC1` as the compound, how does the cytotoxicity read?
A: 7.4%

Q: Which cytotoxicity does the source give for `COCCN1Cc2cccc(C(=O)Nc3cccc(OC)c3)c2C1=O` here?
A: -3.5%

Q: Which cytotoxicity does the source give for `CCCOc1ccccc1C1CC(=O)Nc2cc3c(cc21)OCCO3` (configuration not stated) here?
A: 73.4% (active)

Q: For `CCOC(=O)C1=C(CSc2nc3c(cc2C#N)CCC3)OC(N)=C(C#N)C1c1ccccc1` (configuration not stated), which cytotoxicity is on record?
A: 108% (active)

Q: With `CC1CCN(c2nc3c(c(=O)n(C)c(=O)n3C)n2CCSc2nc3ccccc3s2)CC1` as the compound, how does the cytotoxicity read?
A: -22%

Q: Which cytotoxicity does the source give for `CCCc1cc(=O)[nH]c(SCC(=O)c2cc(C)n(CCOC)c2C)n1` here?
A: 1.9%

Q: With `COc1ccccc1NC(=O)N1CCCC1C(=O)Nc1nnc(C(C)C)s1` (configuration not stated) as the compound, how does the cytotoxicity read?
A: 4.6%

Q: Which cytotoxicity does the source give for `c1ccc(C2=Nn3c(nnc3-c3cc(-c4ccccc4)n[nH]3)SC2)cc1` here?
A: -6.7%

Q: Which cytotoxicity does the source give for `O=C(CN(Cc1ccco1)S(=O)(=O)c1cccs1)Nc1ccccc1C(F)(F)F` here?
A: -23.6%

Q: For `O=C(Cn1ncc2c1-c1ccccc1OC2)N(Cc1ccco1)C1CCCCC1`, which cytotoxicity is on record?
A: 2.4%

Q: With `CC(C)Cn1c(N)c(C(=O)NCCN2CCOCC2)c2nc3ccccc3nc21` as the compound, how does the cytotoxicity read?
A: -5.3%

Q: Which cytotoxicity does the source give for `O=C(Nc1cc(C(=O)N2CCOCC2)ccc1N1CCCC1)c1cccs1` here?
A: -2.1%

Q: For `CC(CN1CCCCC1)OC(=O)c1cc2ccccc2o1` (configuration not stated), which cytotoxicity is on record?
A: -6.7%

Q: With `CCSC1=C(C#N)C2(CCCCC2)C(C#N)=C(N)N1` as the compound, how does the cytotoxicity read?
A: 1.2%

Q: For `CC(C)OC(=O)CCC1(C(=O)O)CCC(=O)NC1` (configuration not stated), which cytotoxicity is on record?
A: -7.1%

Q: With `CCOC(=O)N1CCN(c2c(N3CC=C(c4ccccc4)CC3)c(=O)c2=O)CC1` as the compound, how does the cytotoxicity read?
A: -2.9%

Q: Which cytotoxicity does the source give for `COC(=O)Cc1cc(=O)n(-c2ccccc2)[nH]1` here?
A: -4.1%
